# Cav32 inh = human Cav3.2 channel inhibition, primary screen. B-score at 10 µM. O95180. 100,000 tested, 4% active. Cav3.2-expressing cells, Fluo-4 calcium fluorescence FDSS; stronger effect = lower value. AID 449739;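 active = single-dose well whose peak fluorescence ratio is a statistical outlier from its plate by either plate-standardised score or position-corrected B-score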
# PTK2B oligo ant = antagonists of human Pyk2 oligomerization; Q14289; Q293 cells, Pyk2 FERM NanoBiT luminescence; stronger effect = lower value; z-score (the deposit names both 25 µM and 10 µM); 99,000 tested, 0.83% active;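 active = Z-score of -3 or lower, scaled per plate to the spread of control and sample wells; inactive = z-score above -3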;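 note: negative z-score means lost luminescence so less FERM oligomerization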
# M1 antagonist = blocks the rat M1 muscarinic receptor response to acetylcholine; P08482; CHO-M1 cells, Fluo-4 calcium, ACh EC80 antagonist mode; stronger effect = lower value; B-score at 10 µM; 64,000 tested, 3.4% active;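 active = calcium fluorescence response, raw or row-and-column corrected B-score, differing from the plate sample mean either way at a set confidence level, mostly lower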
# Target sequence (P08482 whole entry, looked up): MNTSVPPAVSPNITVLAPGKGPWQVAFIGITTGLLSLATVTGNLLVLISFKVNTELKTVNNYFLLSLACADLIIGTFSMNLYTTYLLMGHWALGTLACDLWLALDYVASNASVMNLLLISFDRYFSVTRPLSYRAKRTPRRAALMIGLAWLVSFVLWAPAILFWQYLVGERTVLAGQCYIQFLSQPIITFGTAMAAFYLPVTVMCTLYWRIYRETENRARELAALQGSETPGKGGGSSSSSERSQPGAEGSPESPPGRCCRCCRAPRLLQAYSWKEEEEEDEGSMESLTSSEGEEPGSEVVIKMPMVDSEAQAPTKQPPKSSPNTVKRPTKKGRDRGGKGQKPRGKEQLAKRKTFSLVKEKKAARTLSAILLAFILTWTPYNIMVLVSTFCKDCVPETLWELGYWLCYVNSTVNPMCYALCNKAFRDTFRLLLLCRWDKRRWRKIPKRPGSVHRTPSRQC
# M1 agonist = agonists of M1 muscarinic receptor; CHO-M1 cells, Fluo-4 calcium fluorescence, agonist mode; stronger effect = higher value; B-score at 10 µM; 64,000 tested, 3% active; AID 626;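 active = fluorescence rise, raw or as B-score row- and column-corrected plate score, outside the 99.7% band of its plate's samples, either direction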
# Active calls of the source: *; nt = no result shown. Only some compounds are listed: those with a hit (about 7.1% of all), similar ones and a draw of the others.
SMILES,Cav32 inh,PTK2B oligo ant,M1 antagonist,M1 agonist
NC(=S)N=Nc1c(O)n(Cc2ccccc2)c2ccccc12,nt,-0.83,nt,nt
COc1cc(OC)cc(-c2nnc(Nc3nc4c(F)cccc4s3)o2)c1,0.0043,-0.5,0.4,0.1
CSc1nc2c(c(=O)[nH]1)C(c1ccncc1)C(C(=O)OC(C)C)=C(C)N2 (centres undefined),0.42,0.53,0.21,0.14
O=C(O)c1cccc(NC(=S)NC(=O)C(c2ccccc2)c2ccccc2)c1,-0.98,-1.9,nt,nt
Cc1nn(Cc2ccccc2Cl)c(C)c1NC(=O)NC12CC3CC(CC(C3)C1)C2,-7.6*,-2.9,nt,nt
COc1cccc(-c2nnc(NC(=O)c3ccc(S(=O)(=O)N4CC(C)OC(C)C4)cc3)o2)c1 (centres undefined),nt,-4.1*,0.26,1
CCc1cc2c(=O)c(-c3ccc4c(c3)OCCO4)coc2cc1OC(=O)c1ccco1,-0.0099,-3.5*,-0.00042,0.037
Cc1nn(Cc2ccc(Cl)c(Cl)c2)c(C)c1NC(=O)c1cc(CC(C)C)on1,-8.6*,nt,-1.7,0.6
COc1cccc(NC(=O)COC(=O)c2c3c(nc4ccccc24)CCC(C)C3)c1 (centres undefined),-2.6,-4.7*,nt,nt
c1ccc(C(c2nnnn2C2CCCC2)N2CCN(c3nc4ccccc4s3)CC2)cc1 (centres undefined),-8.2*,-1.9,nt,nt
Cn1c(=O)c2c(nc(NCC3CCCO3)n2Cc2cccc(Br)c2)n(C)c1=O (centres undefined),-0.077,-0.89,nt,nt
O=C(CN1CCN(c2ccccn2)CC1)Nc1ccc(Cl)c(C(F)(F)F)c1,-0.27,0.88,0.29,-0.12
CCCC(c1nnnn1Cc1ccco1)N1CCN(c2cc(Cl)ccc2C)CC1 (centres undefined),-6.9*,0.05,0.12,-0.39
CN(C)CC1CCCCC1C1(O)c2ccccc2CSc2sccc21 (centres undefined),-0.94,1,nt,nt
Cc1ccc(C(C)C)cc1OCCOCCN1CCCC1,-0.018,-0.55,nt,nt
COc1ccc2[nH]c(=O)c(NC(N)=S)nc2c1,0.081,-0.41,nt,nt
O=C(Nc1cccn(Cc2c(Cl)cccc2Cl)c1=O)c1c(Cl)cccc1Cl,-6.5*,-1.3,nt,nt
COc1ccc(S(=O)(=O)N2CCCN(CC(=O)Nc3ccc4c(c3)OCO4)CC2)cc1,-0.44,-1.2,0.019,-1.2
Cc1ccc(N2C(=O)N(CC(=O)NC(c3ccccc3)c3ccccc3)C(=O)C2C)cc1 (centres undefined),-10*,0.07,nt,nt
Cc1csc(SCC(=O)Nc2nc(-c3ccccc3)cs2)n1,-6*,0.69,-0.98,0.023
O=S(=O)(c1ccccc1)c1nc(-c2cccs2)oc1NCCCn1ccnc1,-1.4,0.04,-0.0015,0.77
CCN(CC)S(=O)(=O)c1ccc(S(=O)(=O)Nc2ccc3c(c2)oc2ccccc23)cc1,-0.83,-0.66,nt,nt
CCC(C)N1C(=O)/C(=C/c2c(NCCCOC(C)C)nc3c(C)cccn3c2=O)SC1=S (centres undefined),-5.1*,-3.1*,nt,nt
Cc1cccc(-n2c(C)cc(/C=N/NC(=O)c3cccc([N+](=O)[O-])c3C)c2C)c1,-3.7*,-1.9,nt,nt
CCn1c(SCC(=O)Nc2cc(C)on2)nc2c(c1=O)SC(C)C2 (centres undefined),1.7,-0.7,-0.6,-0.16
SMILES,Cav32 inh,PTK2B oligo ant,M1 antagonist,M1 agonist
CCCCSc1nc(SCC(=O)NCc2ccco2)c2c3c(sc2n1)COC(C)(CC)C3 (centres undefined),-5.5*,-1.1,nt,nt
COc1ccc(OCCSc2nnc(CC(=O)Nc3cccc(Cl)c3Cl)n2C)cc1,-4*,1.5,nt,nt
C=CCN(CC=C)CC(O)Cn1c2ccccc2c2ccccc21 (centres undefined),-3.4*,-0.22,nt,nt
CCOC(=O)c1c(NC(=O)CCc2ccc(CC)o2)sc(C)c1C,-4.5*,0.6,nt,nt
COc1ccc(N(CC(=O)NCCSCc2c(F)cccc2Cl)S(C)(=O)=O)cc1OC,0.53,2,nt,nt
Cc1nn(-c2ccc(Cl)cc2)c2sc(C(=O)N3CCN(C(=O)c4ccco4)CC3)cc12,nt,nt,0.21,2.8*
CCn1c(C(=O)N2CCC(Cc3ccccc3)CC2)cc2sccc21,-0.024,0.31,-0.0083,-0.17
Cc1ccc(NC2=C/C(=N\S(=O)(=O)c3cccs3)c3ccccc3C2=O)c(C)c1,-2.6,-3.7*,nt,nt
Cc1ccc(-n2nnnc2SC(C)C(=O)Nc2ccc(Cl)cn2)cc1 (centres undefined),-4.1*,-2.1,0.027,-0.23
O=C(CCSc1nc(-c2ccco2)cc(C(F)(F)F)n1)Nc1ccc2c(c1)OCO2,-5.7*,0.24,0.22,-0.17
CCc1ccc(NC(=O)CNC(=O)c2cn(-c3ccccc3OC)c(=O)c3ccccc23)cc1,-4.2*,-1.3,nt,nt
COc1cccc(/C=N/n2c(SC)nnc2-c2ccccc2)c1OC,-0.78,0.24,0.15,-0.63
Cc1occc1-c1nnc(SCC(=O)Nc2ccccc2)n1C(C)c1ccccc1 (centres undefined),-4.3*,-0.96,-0.42,0.96
N#CN=C1SCCS1,-4.5*,0.04,0.019,-0.87
N#Cc1ccc(-c2ccc3c(c2)OCO3)nc1SCC(=O)OCc1ccccc1,-4.6*,1.6,nt,nt
Cc1c(C(=O)Oc2cccc3ccccc23)cnn1-c1ccccc1,-1,0.8,nt,nt
Cc1ccc(-c2noc(CCC(=O)NCCN3CCc4ccccc4C3)n2)cc1,-7.1*,0.66,-1.3,-0.9
COc1ccc(C2CC(=O)c3cnc(NC(=O)c4ccccc4)nc3C2)c(OC)c1 (centres undefined),-3.3*,2.4,-0.053,-0.23
CC(C)(C)OC(=O)NCCc1nnc(SCc2c(Cl)cccc2Cl)o1,-3.8,-1.8,nt,nt
C(=C\c1ccccc1)/CSc1nnc(-c2ccncc2)n1Cc1ccco1,-1.6,-0.24,-0.043,0.15
Cn1cc(C(=O)c2ccc(Cl)cc2Cl)cc1C(=O)N/N=C(\N)COc1ccccc1,-6.6*,0.69,nt,nt
Cc1cc(C)c2c(CN3CCN(CCO)CC3)cc(=O)oc2c1,1,-0.23,-0.058,-0.096
Cc1ccc(-n2c(Cc3cccn3C)nnc2SCC(=O)NCc2ccc3c(c2)OCO3)cc1,-5*,-0.38,1.2,-1.1
CN(C)/C=N/C(=S)Nc1ccc(Br)cc1F,1.1,0.92,nt,nt
Cn1c(N)c(C(=O)c2ccccc2)c(=O)n(C)c1=O,-0.73,1.5,nt,nt
SMILES,Cav32 inh,PTK2B oligo ant,M1 antagonist,M1 agonist
N#Cc1c(C(F)(F)F)cc(-c2cccc(Cl)c2)[nH]c1=O,-2.7*,0.71,nt,nt
Clc1ccc(CSc2nnc(-c3cccnc3)o2)cc1,-1.2,-0.04,nt,nt
Cc1cc(N2CCC(C(N)=O)CC2)nc(-c2ccccc2)n1,1.2,0.48,nt,nt
CCOC(=O)C1(C)/C(=N/Nc2ccc(Cl)cc2)C(=O)C(=O)N1c1ccccc1 (centres undefined),-3.3,-1.3,nt,nt
COc1ccc(N(Cc2ccccc2)C(=O)CSc2nnc(Cn3nnc4ccccc43)o2)cc1,-5.8*,-0.84,nt,nt
Cc1noc(C)c1S(=O)(=O)Nc1ccc(C(=O)NC2CCCCCC2)cc1,nt,-0.13,-1.1,-0.09
COC(=O)Cn1c(=NC(=O)CSC(C)=O)sc2ccccc21,-6.2*,nt,0.031,0.013
CSCC[C@@H](C(=O)O)N1Cc2ccccc2C1=O,-0.64,nt,0.36,-0.13
Cc1ccc(N(CC(=O)N2CCc3ccccc32)C2=NC(=O)CS2)cc1,-4.3*,1.3,-1.2,0.093
O=C1C2C(c3ccccc3)C=CC(c3ccccc3)C2C(=O)N1CCCO (centres undefined),-1.4,-1.4,nt,nt
Cc1oc(-c2ccccc2)nc1Cn1cccc1C1=NC(c2ccccc2)CO1 (centres undefined),-5.6*,0.19,1.5,-0.89
CCNc1nc(NC(C)C)nc(Oc2ccc(/C=N/O)cc2)n1,-1.8,-0.63,nt,nt
CCn1c2ccccc2c2cc(/C=N/NC(=O)c3ccccc3C)ccc21,nt,-1.1,nt,nt
